We go through 88 compounds from PubChem BioAssay AID743279 (National Center for Advancing Translational Sciences (NCATS), 2014).

The whole screen tested about 360,000 compounds, of which about 17,000 (4.7%) were called active. Inconclusive results (about 5%) are left out. The sample holds actives, similar compounds and a random draw of the others, so the mix is not that of the screen. No stated cut-off is given here; in the data, active means activity change below about -50%; inconclusive means mostly about -30% to -49%; inactive means weaker than that.
On the % scale 0 is the no-effect control and ±100 the full control effect.

A short description of the assay: qHTS for Inhibitors of Inflammasome Signaling: IL-1-beta AlphaLISA Primary Screen. Particulars: THP-1 LPS/ATP IL-1B secretion, 16 h; at 57.5 µM, active compounds read low. A digest of the protocol: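 THP-1 cells pretreated 1 hr with compounds (up to 57.5 uM final), then stimulated with LPS (250 ng/mL final) plus ATP (1.25 mM final); secreted IL-1B measured by AlphaLISA after 16 hr, decreased signal indicating inhibition.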
As to `CCNC(=O)CN(c1ccc(C)cc1)S(=O)(=O)c1ccc(SC)cc1`, the activity change was -55.3% (active).
As to `CC(C)Nc1ncnc2c1ncn2[C@H]1CN(Cc2ccncc2)C[C@@H](CO)O1`, the activity change was 22.2% (inactive).
As to `O=C(Nc1ccc(N2CCOCC2)cc1)c1cccc2c(-c3ccc(F)c(F)c3)coc12`, the activity change is -5% (inactive).
The value for `CSCCC(NS(=O)(=O)c1ccc(C)cc1)C(=O)NCCc1c[nH]c2ccccc12` (stereo not drawn) was -1.87% (inactive).
The value for `Cc1ccnc(SC2CC(=O)N(c3ccccc3)C2=O)n1` (stereo not drawn) was -12.7% (inactive); that for `O=C(CNC(=O)c1ccc(-c2ccccc2)cc1)OCc1ccc(Cl)cc1` was 18.8% (inactive).
As for `O=C(CC[C@H]1O[C@@H](n2ccc(=O)[nH]c2=O)[C@H](O)[C@@H]1O)N[C@H](Cc1ccccc1)C(=O)NCCCN1CCCC1=O`, the activity change was 15.8% (inactive).
The result for `COc1ccc(NC(=O)CSc2nnnn2-c2cccc(OC)c2)cc1` reads -9.12% (inactive); that for `O=C(COc1ccc(S(=O)(=O)N2CCCC2)cc1[N+](=O)[O-])N1CCCCC1`, 10.9% (inactive); that for `N#C/C=C\Oc1ccc(Cl)cc1N`, -9.78% (inactive).
As for `COC(=O)N/N=C/c1cn(CCCOc2ccc(C)cc2)c2ccccc12`, the activity change is -91% (active).
The value for `Clc1ccccc1Nc1nc(NCc2cccs2)nc2ccsc12` was 42.9% (inactive); that for `COc1ccc2c(CC(=O)OCC(=O)NC(N)=O)coc2c1` was 0% (inactive); that for `O=[N+]([O-])/C=C/c1ccc2c(ccn2Cc2ccccc2)c1` was -90.5% (active).
With `CCn1cc(CN2CCC(n3nccc3NC(=O)CCCc3ccccc3)CC2)c(C)n1`, the activity change is 40% (inactive).
The value for `COc1ccc(Cl)cc1NC(=O)CN(C)C(=O)c1cc2ccccc2cc1OC` was 5.95% (inactive); that for `O=C(NCc1cccnc1)c1cc(C2CCCN(C(=O)C3CCCCC3)C2)on1` (stereo not drawn) was -24.1% (inactive); that for `Cc1ccc(NC(=O)N2CCC(c3nc4c(nnn4Cc4c(F)cccc4Cl)c(=O)[nH]3)CC2)cc1` was -69% (active).
The value for `C=CC[C@@H](Cc1ccc(F)cc1)C(=O)OC[C@H]1CCCN1C(=O)[C@H](CC=C)CC(=O)N(CCO)Cc1ccccc1` was -21.2% (inactive); that for `COc1cc(OC)cc(C(=O)N[C@H](C(=O)OCC(=O)NC(C)c2ccccc2)C(C)C)c1` (stereo partly drawn) was 0% (inactive).
With `CCc1nc2c(OCc3ccc(C(=O)OC)cc3)cccn2c1N(C)C(=O)C(C)C`, the activity change is -12% (inactive).
The value for `O=C(/C=C/c1ccc2c(c1)OCCO2)c1ccc(O)cc1` was -103% (active).
With `O=C(NCCN1CCOCC1)Nc1cccc(Cl)c1`, the activity change is 2.78% (inactive).
Turning to `COc1ccc2c(C)c(CCC(=O)NC3CC3)c(=O)oc2c1C`, the activity change is -19.2% (inactive).
The value for `COc1ccc2occ(C(=O)c3ccc(N=C(C)N(C)C)cc3)c2c1` was -57% (active).
The value for `O=C(COC(=O)c1ccc(O)cc1O)NC(=O)c1ccccc1` was 13.5% (inactive).
For `Cc1ccc(Nc2ccccc2N)cc1`, the activity change is -70% (active).
The value for `CSc1nnc2c(n1)OC(c1cn(C)c3ccccc13)N(C(C)=O)c1ccccc1-2` (stereo not drawn) was 0.333% (inactive); that for `COC(=O)C1(C(=O)OC)C/C=C\CN(S(=O)(=O)c2ccccc2[N+](=O)[O-])CCC1` was 18.1% (inactive).
`COc1ccc(S(=O)(=O)N2CCN(C(C)C(=O)Nc3ccc(C(C)C)cc3)CC2)cc1` (stereo not drawn): the activity change is -16.4% (inactive).
The value for `O=C(Nc1cccc([N+](=O)[O-])c1)c1ccc2c(c1)OCO2` was -4.35% (inactive); that for `CCCS(=O)(=O)NC(=O)C1(C)CCCN(C(=O)c2cc(C)on2)C1` (stereo not drawn) was 19.3% (inactive).
The result for `CCc1nc2c(OCC(N)=O)cccn2c1N(C)C(=O)c1ccc(OC)cc1` reads 3.49% (inactive); that for `CC(=O)NCCNC(=O)c1cc(-c2cccc3ccccc23)nc2ccccc12`, 0.0656% (inactive).
For `CCOC(=O)C1=C(C)c2ccccc2OC1(C)C(=O)OCC` (stereo not drawn), the activity change is 41.5% (inactive).
The result for `O=NN(CCCl)C(=O)NCCc1cccc[n+]1[O-]` reads 15% (inactive); that for `O=C(O)C(CCc1ccccn1)c1ccccc1` (stereo not drawn), -10.2% (inactive).
The result for `CCCNC(=O)C1(C)CCN(C(=O)c2cc(F)ccc2C)C1` (stereo not drawn) reads 34.1% (inactive).
The value for `O=C(NCc1ccccc1)C1CNCC(C(=O)NCc2ccccc2)C1` (stereo not drawn) was -14.4% (inactive); that for `CC(=O)N1CCN(C(=O)c2cc(-c3ccc(C)o3)nc3ccccc23)CC1` was 23.1% (inactive); that for `Cc1ccc(-c2nnc(-n3nnc4ccccc43)c3ccccc23)cc1` was 55.9% (inactive).
Consider `Nc1cc(=O)n(Cc2ccccc2)c(=O)n1Cc1ccccc1`, for which the activity change is -0.791% (inactive).
Turning to `CC1(C(=O)NCc2ccccc2)CSCC(=O)N1CCCN1CCOCC1` (stereo not drawn), the activity change is 16.7% (inactive).
The value for `O[C@H]1CN(Cc2cccs2)[C@@H](c2ccc(Cl)cc2)C[C@@H]1n1cc(C2CC2)nn1` was 30.3% (inactive).
For `CCN(CC)CCNC(=O)C1c2ccccc2C(=O)N(C)C1c1cn(C)c2ccccc12` (stereo not drawn), the activity change was 6.05% (inactive).
The value for `CC1(C)O[C@@H]2CC3C4C[C@H](F)C5=CC(=O)C=CC5(C)C4C(O)CC3(C)[C@]2(C(=O)CO)O1` (stereo partly drawn) was -54.9% (active).
The result for `O=C(CSCc1ccccc1)Nc1ccccc1` reads 0.36% (inactive).
The result for `COc1ccc(-c2nc3ccc(Br)cn3c2Cc2ccc(C)cc2)cc1OC` reads -15.5% (inactive); that for `O=C(CSCc1ccc(Br)cc1)Nc1ccc(S(=O)(=O)N2CCCCCC2)cc1`, 23.8% (inactive).
Turning to `CCCc1nnc(NC(=O)CCC(=O)N2CCN(S(=O)(=O)c3ccc(OC)cc3)CC2)s1`, the activity change was -1.97% (inactive).
The value for `NC(=O)COC(=O)/C=C/c1ccc2ccccc2n1` was -101% (active).
The value for `COc1ccccc1CCNS(=O)(=O)c1cn(C)nc1C` was -3.36% (inactive); that for `CC(=O)Nc1ccc(C=Cc2ccc([N+](=O)[O-])cc2)cc1` was -18.6% (inactive); that for `CCc1nc2ccc(C(=O)N(C)CCN(C)C)cn2c1N(CC)CCOC` was -19.3% (inactive).
The value for `O=C(NCc1cccnc1)c1cc(S(=O)(=O)N2CCOCC2)c(Cl)cc1Cl` was 16.2% (inactive).
Turning to `CCOc1cccc(=O)c2c(C)n(CC3CCCO3)c(C)c12` (stereo not drawn), the activity change is 13.1% (inactive).
The value for `O=C(CCN1C(=O)c2ccccc2C1=O)C1=NN[C@@H]2C(=O)N(c3ccc(F)cc3)C(=O)[C@H]12` was 5.83% (inactive); that for `COc1cccc2c(=O)n(CC(=O)N3CCCCCC3)ccc12` was -3.57% (inactive).
The result for `CS(=O)(=O)N(CC(=O)N1CCN(Cc2ccccc2)CC1)c1ccc2c(c1)OCCO2` reads -2.68% (inactive).
Regarding `Cc1ccc(S(=O)(=O)N2CCOCC2)cc1NC(=O)COC(=O)c1cnccn1`, the activity change is 2.75% (inactive).
As to `CC(Oc1ccc(F)cc1)C(=O)Nc1cc(S(=O)(=O)N2CCOCC2)ccc1N1CCN(C)CC1` (stereo not drawn), the activity change is -9.51% (inactive).
Take `CCN1CCC(O)(/C=C/c2ccc(C)cc2)C(C(=O)/C=C/c2ccc(C)cc2)C1` (stereo not drawn): the activity change was -1.25% (inactive).
The value for `C=CS(=O)c1sc(Cl)c(N2CCOCC2)c1[N+](=O)[O-]` (stereo not drawn) was -104% (active); that for `O=C(Nc1cccnc1)c1ccc(Cl)cc1[N+](=O)[O-]` was 0% (inactive).
The result for `Cn1c(=O)[nH]c2c(c(C(=O)O)nn2C)c1=O` reads -10.6% (inactive); that for `O=C(O)c1ccccc1-c1cccc2nncn12`, -10.3% (inactive).
The value for `CC(=O)CC[C@@H](C)O[C@@H]1OC(C)[C@H](O)CC1O` (stereo partly drawn) was 29.3% (inactive).
In the case of `CCN(CC)CCn1c2c(c(SCC(=O)Nc3nc4ccccc4s3)nc1=O)CCCC2`, the activity change was -96.2% (active).
Consider `CC[C@H]1CN2CCc3cc(OC)c(OC)cc3[C@@H]2C[C@@H]1C[C@H]1NCCc2cc(OC)c(OC)cc21`, for which the activity change is -106% (active).
The result for `CN(N)c1nc(N2CCCC2)nc(N2CCCC2)n1` reads 3.61% (inactive).
The result for `CCOc1cc(C(C(=O)NCC2CCCO2)N(C(=O)Cn2nnc3ccccc32)c2cccc(OC)c2)ccc1O` (stereo not drawn) reads -7.04% (inactive); that for `CCOc1ccc(C(=O)Nc2cccc(SC)c2)cc1`, -79.8% (active).
The value for `COc1cc(C(=O)OCC(=O)N(CC(C)C)C2CCS(=O)(=O)C2)ccc1OCC(C)C` (stereo not drawn) was -19.9% (inactive); that for `CCOC(=O)C1(CCOc2ccccc2)CCN(Cc2cc(OC)c(O)cc2Cl)CC1` was -22.4% (inactive); that for `CCOc1ccc(CCNC(=O)COC(=O)c2ccc(C)c(S(=O)(=O)N3CCOCC3)c2)cc1OCC` was -2.62% (inactive).
For the compound `COc1ccc(CN2CCC(n3nccc3NC(=O)CCCc3ccccc3)CC2)cc1C`, the activity change was -65% (active).
The result for `COc1ccccc1Cc1c(-c2ccc(Cl)cc2)nc2ccc(Cl)cn12` reads 16.9% (inactive).
The value for `CC(C)C[C@H](NC(=O)N1CC(=O)Nc2ccccc21)C(=O)N[C@H](Cc1ccccc1)C(=O)O` was 4.57% (inactive); that for `O=C(Nc1ccccc1)N1CCN(C2c3ccccc3-c3ccccc32)CC1` was -15.2% (inactive).
With `Cc1ccc(CNC(=O)Nc2nnc([C@H]3C[C@H](O)[C@@H](CO)O3)s2)cc1`, the activity change was 3.84% (inactive).
Regarding `Cc1ccccc1N1CCN(C(=O)c2cccnc2)CC1`, the activity change is -6.96% (inactive).
Regarding `CC(=O)N/C(=C\c1ccc(F)cc1)C(=O)NC(Cc1ccccc1)C(=O)O` (stereo not drawn), the activity change is 41.6% (inactive).
Consider `CN1CCN(c2ccc(NC(=O)c3ccc4c(c3)OCCO4)cc2Cl)CC1`, for which the activity change was -72.6% (active).
As to `O=C(Nc1cc2c3c(c1)CC(=O)N3CCC2)c1ccccc1F`, the activity change is 4.9% (inactive).
On to `Cc1cc(NC(=O)CSc2nccn2-c2ccc([N+](=O)[O-])cc2)no1`, for which the activity change was 45.3% (inactive).
For the compound `CN1c2ccc(C=O)c3c(C=O)ccc(c23)N(C)C1(C)C`, the activity change was -96.3% (active).
For the compound `CC1=C(C(=O)N(C(C)C)C(C)C)CC(CC(=O)NCC2CCCCC2)C(=O)N1Cc1ccccc1` (stereo not drawn), the activity change was -28.7% (inactive).
The result for `CN(CCCNC(=O)CN1C(=O)CC(C)(C)S(=O)(=O)c2ccccc21)C1CCCCC1` reads 0% (inactive).
